Hits are enriched below; roughly 12% of the tested compounds scored in any of these assays.
JMJD2A Tudor inh: blocks the human JMJD2A Tudor domain. O75164. AlphaScreen JMJD2A-Tudor / H3K4me3 peptide binding. Potency, µM (top dose mostly 114 µM), hits mostly inhibitors. actives 4.4% (n = 390,000); further: nearly all actives have a fitted effect of over 50% in size
Sfp inh: blocks B. subtilis Sfp PPTase activity | Biochemical Sfp PPTase activity, qHTS | Potency, µM, hits mostly inhibitors | actives 3.5% (n = 310,000) | AID 1490;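 further: the enzyme is Sfp with the accession as filed and its product quenches rhodamine fluorescence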
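Buffer: 50 mM Hepes-Na pH 7.6, 10 mM MgCl2, 0.01% Nonidet P-40, 0.01% BSA. Enzyme 15 nM, pre-exposed to compound 15 min; substrates then added and fluorescence change tracked over 30 min.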
G9a block: G9a (human) methyltransferase inhibition | Q96KQ7 | G9a H3K9 monomethylation, AlphaScreen, 2 h | Potency, µM (top dose mostly 102 µM), most hits filed as inhibitors | actives 8.8% (n = 350,000); further: nearly all actives have a fitted effect of over 75% in size
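Step 1: enzyme (final 20 nM) with compound, 15 min RT. Step 2: substrate peptide 500 nM and SAM 20 uM, 2 h RT. Step 3: anti-H3K9me1 antibody and AlphaScreen beads, 10 min, then plate read.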
HP1b binding inh: HP1-beta chromodomain-methylated histone interaction inhibition; P83916; AlphaScreen HP1-beta / biotin-H3K9me3 peptide binding; Potency, µM (titrated, usually from 114 µM), actives largely listed as inhibitors; actives 0.56% (n = 390,000); AID 540317; further: nearly all actives have a fitted effect of over 70% in size
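Compound inhibition of the preformed complex between 50 nM HP1-beta and 50 nM biotinylated H3K9me3 peptide was read by AlphaScreen. Buffer was PBS pH 7.4 with 0.01% Tween-20. Incubations ran 30 min at room temperature, with 10 ug/mL donor/acceptor beads.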
BAZ2B block: blocks human BAZ2B; Q9UIF8; AlphaScreen BAZ2B-H3K14Ac peptide displacement; Potency, µM (doses to about 114 µM), most hits filed as inhibitors; actives 4.4% (n = 360,000); further: nearly all actives have a fitted effect of over 60% in size
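Multi-concentration screen (max 110 uM) measuring displacement of acetylated histone H3 peptide from BAZ2B by AlphaScreen, using 50 nM protein, 50 nM peptide and 10 ug/mL streptavidin donor plus Ni-chelate acceptor beads.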
Each line names hits and unclear results; the compound was inactive in the other large screens; ! = repeats disagree. The call rests on the fitted dose curve; in most records, active means well fitted curve in the direction sought with a large enough effect; inconclusive means small, poorly fitted or top-dose-only effect, or another doubt; inactive means no such curve, though single readings can be large; an effect the other way counts as inactive or inconclusive.

O=C(Cc1csc(-c2cccc(Cl)c2)n1)Nc1cccc(S(=O)(=O)NC2=NCCC2)c1	G9a block 14µM (no result: Sfp inh)
Cc1nn(Cc2ccccc2)c(Cl)c1/C=C1\NC(=S)NC1=O	Sfp inh 39.8µM, G9a block 39.8µM
CCCc1cc(C(=O)N2CCCC(N3CCN(c4ccccc4F)CC3)C2)n(C)n1 (stereo not given)	none
CCCNC(=O)Cn1nc(-c2ccc(OC)cc2)c2cnc3ccc(F)cc3c21	none (no result: Sfp inh)
COc1cc(OC)cc(C(=O)N[C@H](C(=O)OCC(=O)c2ccc(F)cc2)C(C)C)c1	none (no result: BAZ2B block)
CCn1c(-c2c[nH]c3ccccc23)n[nH]c1=S	JMJD2A Tudor inh 4µM, G9a block 1.3µM
Cc1cc(C)c(NC(=O)CCN2CCN(Cc3ccccc3)CC2)c(C)c1	none (no result: Sfp inh, G9a block, BAZ2B block)
Cc1ccc(-c2cc(C(F)(F)F)c(C#N)c(SCCC#N)n2)o1	G9a block inconclusive
Cc1ccc(Nc2nc(N)nc(CN3CCc4ccccc4C3)n2)cc1	JMJD2A Tudor inh inconclusive, BAZ2B block inconclusive
CC(C)(C)OC(=O)N/N=C/c1ccc(N2CCOCC2)s1	G9a block 16µM
COc1ccc(N2CCN(C(=O)/C=C/c3ccco3)CC2)cc1	G9a block 32µM
Cc1cc(OCC(=O)NCCO)cc(C)c1Cl	JMJD2A Tudor inh 89µM
C#CC1CN(Cc2ccccc2)CC(C#C)N1C (stereo not given)	BAZ2B block inconclusive
COc1cc(/C=N/n2c(-c3n[nH]c4c3CCC4)n[nH]c2=S)cc(OC)c1O	JMJD2A Tudor inh 1.12µM, Sfp inh 56.2µM, G9a block inconclusive, HP1b binding inh inconclusive
Nc1ccc2cc3ccccc3cc2c1	JMJD2A Tudor inh inconclusive (no result: Sfp inh, G9a block, BAZ2B block)
COc1cc(OC)c(NC(=O)CCc2ccccc2)cc1Cl	none
Cc1ccc2c(c1)c(=O)c(C(=O)c1ccc3c(c1)OCO3)cn2Cc1cccc(F)c1	none (no result: Sfp inh)
Cc1ccc(N2C(=O)CC(Sc3ccccc3C(=O)O)C2=O)cc1 (stereo not given)	JMJD2A Tudor inh inconclusive, Sfp inh inconclusive, G9a block inconclusive
CC(C)Cc1nnc(NC(=O)CSc2ccccn2)s1	Sfp inh 45µM, G9a block 45µM
O=C(O)/C(=C\c1c(C(=O)O)[nH]c2cc(Cl)cc(Cl)c12)c1ccccc1	G9a block inconclusive (no result: Sfp inh)
Cc1ccc(NC(=O)CN2C(=O)N/C(=C/c3ccc(C)s3)C2=O)cc1	Sfp inh 40µM, G9a block inconclusive
O=[N+]([O-])c1ccc(NN=Cc2cccc3ccccc23)nc1	none (no result: Sfp inh, G9a block, BAZ2B block)
COc1ccc2cc(-c3[nH]ncc3CN3CCCN(c4ccccc4)CC3)ccc2c1	JMJD2A Tudor inh 35.5µM, HP1b binding inh 20µM, BAZ2B block 31.6µM (no result: G9a block)
O=C(Nc1ccc(Nc2ccccc2)cc1)C(Cl)Cl	JMJD2A Tudor inh inconclusive, G9a block inconclusive, BAZ2B block inconclusive
COc1cc(/C=C/C(=O)O)cc2c1OCCO2	G9a block inconclusive (no result: BAZ2B block)
O=C(C=Cc1ccccc1)Nc1ccccc1	none (no result: Sfp inh, G9a block, BAZ2B block)
CC(C)(C)OC(=O)N[C@@H](Cc1ccccc1)c1nnc(S(=O)(=O)Cc2ccccc2)o1	Sfp inh 8.91µM, G9a block 11.2µM (no result: JMJD2A Tudor inh, HP1b binding inh)
O=C(CSc1nnc2n1CCCN2)c1ccc(Cl)cc1	none
COc1ccc(CN(C)CC(=O)Nc2cccc3ccccc23)cc1F	none
Cc1cc2c(SCC(=O)Nc3cccc(O)c3)ncnc2s1	JMJD2A Tudor inh 50.1µM (no result: Sfp inh, G9a block, BAZ2B block)
Cn1nnnc1SCc1ccccc1[N+](=O)[O-]	none
COC(=O)C1(C)NC(c2ccccc2C)C2C(=O)N(c3ccc(F)cc3)C(=O)C21 (stereo not given)	JMJD2A Tudor inh inconclusive
O=C(CSc1ncccc1-c1nc2ccccc2[nH]1)NC1CC1	none
Cc1cc(C)c2c(N)c(C(=O)N3CCCCCC3)sc2n1	JMJD2A Tudor inh 35µM, Sfp inh 35µM, G9a block inconclusive, BAZ2B block inconclusive
Cc1cccc(Nc2nc(N)nc(CN3CCN(c4ccccc4F)CC3)n2)c1	JMJD2A Tudor inh 45µM (no result: Sfp inh, G9a block, BAZ2B block)
CN1CCc2c(sc(NC(=O)Cc3ccccc3)c2C#N)C1	G9a block 45µM
O=C(CSc1ncc2c(n1)-c1ccc(Cl)cc1N(Cc1ccccc1)S2(=O)=O)Nc1ccccc1C(F)(F)F	none (no result: Sfp inh)
S=c1[nH]ncn1NCc1ccc(Cl)cc1Cl	JMJD2A Tudor inh 31.6µM, G9a block 2.82µM
CC1CCC(N2CCN(S(=O)(=O)Cc3ccccc3)CC2)CC1 (stereo not given)	JMJD2A Tudor inh 22.4µM, G9a block 25.1µM, HP1b binding inh 70.8µM, BAZ2B block 50.1µM
Cc1cccc(NC(=O)C(NS(=O)(=O)c2ccc3c(c2)CCC(=O)N3)c2ccccc2)n1 (stereo not given)	JMJD2A Tudor inh inconclusive, G9a block 22µM
O=C(CN1CCN(Cc2ccc(Cl)cc2)CC1)N/N=C/c1ccccc1F	none
O=C(NNC(=O)C12CC3CC(CC(C3)C1)C2)c1ccncc1	G9a block 39.8µM
O=C(NNc1c(F)c(F)cc(F)c1F)C1CCN(S(=O)(=O)c2ccccc2F)CC1	none (no result: Sfp inh, G9a block, BAZ2B block)
C[C@@H]1CN(Cc2nc(-c3ccc(Cl)cc3)no2)C[C@H](C)O1	none (no result: G9a block)
N#C/C(=C\c1ccc(O)c(O)c1)S(=O)(=O)c1ccccc1	JMJD2A Tudor inh inconclusive, G9a block 3.2µM, HP1b binding inh inconclusive, BAZ2B block 10µM
C=CCn1c(NCc2c[nH]c3ccccc23)nc2ccccc21	JMJD2A Tudor inh inconclusive
Cc1ccccc1N1C(=O)c2ccccc2N2C(=O)c3ccccc3C12 (stereo not given)	G9a block inconclusive
C(=N\n1c2ccccc2c2ccccc21)/c1ccccc1	none
CC1CC(=O)N(CC(=O)NCc2ccccc2)c2ccccc2S1(=O)=O (stereo not given)	none
Nc1ccc(OCc2ccccc2)cc1	JMJD2A Tudor inh inconclusive, G9a block 11.2µM, BAZ2B block inconclusive
FC(F)(F)c1ccc2c(c1)C1C=CCC1C(c1ccncc1)N2 (stereo not given)	JMJD2A Tudor inh inconclusive, G9a block inconclusive, BAZ2B block 45µM
Cc1cccnc1NC(=S)NC(=O)/C=C/c1ccco1	G9a block 32µM
COc1ccc(C(=O)CN2CCN(c3ccc(F)cc3)CC2)cc1OC	G9a block 40µM
